The source of these data is PubChem BioAssay (NCATS).

Assay in all cases: Primary qHTS to identify gynecologic anti-cancer compounds using libraries of approved drugs and bioactive compounds (AID 1345084); further: nearly all actives have a fitted effect of over 55% in size
On the technique in general: Quantitative high-throughput screening tests each substance at several concentrations.

The subject of one assay is C33A. Conditions: Gynecologic cancer cell panel viability, ATPlite luminescence, 48 h; series mostly up to 57.5 µM. In a few lines: (§1)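 Measured: luminescence after ATPlite addition (15 min, RT). Exposure: 48 h, 37 C, 5% CO2.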
The subject of another assay is CAOV3. Conditions: Gynecologic cancer cell panel viability, ATPlite luminescence, 48 h; series mostly up to 57.5 µM. The gist of the method:
as §1

The test system of the next assay is CASKI. Conditions: Gynecologic cancer cell panel viability, ATPlite luminescence, 48 h; series mostly up to 57.5 µM. The gist of the method: as §1
A further assay deals with Es-2. Conditions: Gynecologic cancer cell panel viability, ATPlite luminescence, 48 h; series mostly up to 57.5 µM. In a few lines: as §1
The subject of another assay is HeLa. Conditions: Gynecologic cancer cell panel viability, ATPlite luminescence, 48 h; series mostly up to 57.5 µM. In a few lines:
as §1
Background: In ATP-based viability assays light output follows the ATP content of the culture.

Another assay concerns Hek293T. Conditions: Gynecologic cancer cell panel viability, ATPlite luminescence, 48 h, control line for the selectivity index; series mostly up to 57.5 µM. The gist of the method:
as §1

In a further assay the test system is OV90. Conditions: Gynecologic cancer cell panel viability, ATPlite luminescence, 48 h; series mostly up to 57.5 µM. The gist of the method: as §1
The test system of a further assay is PA-1. Conditions: Gynecologic cancer cell panel viability, ATPlite luminescence, 48 h; series mostly up to 57.5 µM. The gist of the method: as §1
A further assay relates to SKOV3. Conditions: Gynecologic cancer cell panel viability, ATPlite luminescence, 48 h; series mostly up to 57.5 µM. In a few lines: as §1
Another assay has as its system Tov-21-G. Conditions: Gynecologic cancer cell panel viability, ATPlite luminescence, 48 h; series mostly up to 57.5 µM. In a few lines: as §1
The subject of a further assay is Tov112D. Conditions: Gynecologic cancer cell panel viability, ATPlite luminescence, 48 h; series mostly up to 57.5 µM. In a few lines:
as §1

The next assay has as its system JEG-3. Conditions: Gynecologic cancer cell panel viability, ATPlite luminescence, 48 h; series mostly up to 57.5 µM. The gist of the method:
as §1

SMILES strings stand for the structures. Results filed as inconclusive are left out. Values without a mark were called inactive. Active and inactive are the calls of the source. The call rests on the fitted dose curve; in most records, active means well fitted cell-killing curve with a large enough effect; inconclusive means small, poorly fitted or top-dose-only effect, or effect the other way; inactive means flat fitted curve, though single readings scatter.
Potency means the concentration at half of the fitted maximal effect.

Regarding `CC1CC2OC3(OC2C(C)(C)O)C1C1(C)CCC24CC25CCC(O[C@@H]2OC[C@@H](O)[C@H](O)[C@H]2O)C(C)(C)C5CC=C4C1(C)C3O` (stereo not given in full), the Potency entry in the assay on C33A, in the assay with CAOV3, in the assay on CASKI, with Es-2, with HeLa and in the assay on Hek293T was “inactive” in each case. The Potency result in the assay with OV90, with PA-1, with SKOV3, with Tov-21-G and in the assay on Tov112D was “inactive” throughout.
Regarding `CC1(C)CC2C(C1)C(C)(O)C13CC1(COC3=O)C2O` (stereo not given), the Potency entry in the assay with C33A, in the assay on CAOV3, in the assay with CASKI, in the assay on Es-2, with HeLa and with Hek293T was “inactive” throughout. Moreover, the Potency entry in the assay with OV90, in the assay on PA-1, in the assay on SKOV3, in the assay on Tov-21-G and in the assay with Tov112D was “inactive” throughout.
Turning to `C/C=C/c1ccc2oc(-c3ccc(O)c(OC)c3)c(C)c2c1`, the Potency result with C33A, in the assay on CAOV3, in the assay on CASKI, with Es-2, in the assay with HeLa and with Hek293T was “inactive” in each case. The Potency result in the assay on JEG-3, in the assay on Tov-21-G and with Tov112D was “inactive” each time. Further, the Potency in the assay on OV90 is 20 µM (active).
Take `CC(C)=CCCC1(C)C=Cc2c(c(C)cc3c2[nH]c2ccccc23)O1` (stereo not given): the Potency result in the assay with C33A, in the assay with CAOV3, with CASKI, with Es-2, with HeLa and with Hek293T was “inactive” in each case. Moreover, the Potency result in the assay with JEG-3, in the assay on Tov-21-G and in the assay on Tov112D was “inactive” throughout. Further, in the assay on SKOV3, the Potency is 8.91 µM (active).
For `COc1cc(O)cc(/C=C/c2ccc(O[C@@H]3O[C@H](CO)[C@@H](O)[C@H](O)[C@H]3O)cc2)c1`, the Potency result with C33A, in the assay with CAOV3, in the assay on CASKI, with Es-2, with HeLa and in the assay on Hek293T was “inactive” in each case. For the same compound, the Potency entry in the assay on OV90, in the assay on PA-1 and in the assay on Tov112D was “inactive” each time.
For the compound `COC(=O)c1ccnc(-c2cc(C(=O)NCCc3ccccc3)ccn2)c1`, the Potency entry in the assay with C33A, in the assay with CAOV3, with CASKI, in the assay with Es-2, with HeLa and with Hek293T was “inactive” in each case. Further, the Potency result with OV90, in the assay on PA-1, in the assay on SKOV3, in the assay on Tov-21-G and with Tov112D was “inactive” in each case.
As to `Cc1cc(C(N)=O)ccc1-n1c(CCC(=O)O)ccc1-c1ccc(-n2ccnc2)cc1`, the Potency entry in the assay on C33A, with CAOV3, in the assay with CASKI, in the assay on Es-2, in the assay on HeLa and in the assay with Hek293T was “inactive” each time. The Potency entry in the assay on OV90, in the assay on PA-1, in the assay on Tov-21-G and in the assay on Tov112D was “inactive” each time.
As to `O=C(c1cc2c(cc1F)OC(c1ccc(F)cc1)(c1ccc(Cl)cc1Cl)O2)N1CCOCC1` (stereo not given), the Potency result with C33A, in the assay on CAOV3, in the assay with CASKI, in the assay with Es-2, in the assay with HeLa and with Hek293T was “inactive” in each case. For the same compound, the Potency result in the assay on JEG-3, in the assay on PA-1, in the assay on Tov-21-G and with Tov112D was “inactive” throughout.
Take `COc1cc(Nc2nc3c(s2)CCCC3c2ccc(F)cc2)ccc1-n1cnc(C)c1` (stereo not given): the Potency result in the assay on C33A, in the assay with CAOV3, in the assay with CASKI, in the assay on Es-2, in the assay with HeLa and in the assay with Hek293T was “inactive” throughout. Besides, the Potency entry with JEG-3, in the assay on PA-1, with Tov-21-G and in the assay with Tov112D was “inactive” each time.
`CC(C)(C)NS(=O)(=O)c1cncc(-c2cc(F)c3nc(N)nn3c2)c1`: the Potency entry in the assay on C33A, with CAOV3, in the assay with CASKI, in the assay on Es-2, in the assay on HeLa and with Hek293T was “inactive” each time. For the same compound, the Potency entry in the assay with JEG-3, with OV90, with SKOV3, with Tov-21-G and in the assay on Tov112D was “inactive” throughout.
Regarding `C/C=C/C=C/C(O)=C1\C(=O)[C@]2(C)C3C(C(=O)CC/C=C/C)=C(O)C4(C)C1[C@]1(C)O[C@@]4(O)[C@@]3(C)O[C@@]12O`, the Potency entry with C33A, in the assay on CAOV3, with CASKI, with Es-2, in the assay on HeLa and in the assay with Hek293T was “inactive” in each case. In addition, the Potency result in the assay with JEG-3, in the assay with PA-1, in the assay with SKOV3, with Tov-21-G and in the assay with Tov112D was “inactive” each time.
Take `C/C=C(\C)C(=O)O[C@H]1[C@@H](O[C@]2(COC(=O)CC(C)C)O[C@H](COC(=O)C(C)CC)[C@@H](OC(C)=O)[C@@H]2O)O[C@H](COC(C)=O)[C@@H](O)[C@@H]1O` (stereo not given in full): the Potency result in the assay with C33A, in the assay with CAOV3, in the assay with CASKI, in the assay on Es-2, with HeLa and in the assay with Hek293T was “inactive” in each case. Moreover, the Potency result in the assay with JEG-3, in the assay with OV90, in the assay on SKOV3, in the assay with Tov-21-G and with Tov112D was “inactive” in each case.
Turning to `C=C1CCC2C(C)(C)C(O)CCC2(C)C1CCC(C)CCOC(C)=O` (stereo not given), the Potency result in the assay on C33A, in the assay with CAOV3, in the assay with CASKI, in the assay with Es-2, with HeLa and in the assay with Hek293T was “inactive” each time. The Potency entry in the assay on JEG-3, in the assay with OV90, in the assay with Tov-21-G and with Tov112D was “inactive” each time.
Turning to `Cc1[nH]nc(C(F)(F)F)c1Cc1sc2c(c1C(=O)N1C[C@](C)(O)CO1)c(=O)n(C)c(=O)n2C(C)C`, the Potency entry in the assay on C33A, with CAOV3, in the assay on CASKI, in the assay on Es-2, with HeLa and in the assay with Hek293T was “inactive” each time. The Potency result in the assay on JEG-3, with OV90, in the assay on Tov-21-G and with Tov112D was “inactive” in each case.
For `N[C@H]1Cc2ccccc2N(O)C1=O`, the Potency entry in the assay with C33A, in the assay on CAOV3, in the assay with CASKI, with Es-2, with HeLa and in the assay with Hek293T was “inactive” each time. The Potency entry with JEG-3, in the assay with PA-1, in the assay on SKOV3, in the assay on Tov-21-G and in the assay with Tov112D was “inactive” each time.
For the compound `CS(=O)(=O)NCC1CCC(Nc2nc3c(s2)CCSc2ccccc2-3)CC1` (stereo not given), the Potency result in the assay with C33A, in the assay on CAOV3, in the assay on CASKI, in the assay on Es-2, in the assay with HeLa and in the assay with Hek293T was “inactive” throughout. Further, the Potency result in the assay on JEG-3, in the assay with Tov-21-G and in the assay with Tov112D was “inactive” throughout.
As for `CC(C)[N+]1(C)C2CCC1CC(OC(=O)C(CO)c1ccccc1)C2` (stereo not given), the Potency result with C33A, in the assay on CAOV3, with CASKI, in the assay with Es-2, in the assay on HeLa and in the assay with Hek293T was “inactive” each time. Moreover, the Potency entry in the assay with JEG-3, in the assay with OV90, in the assay with Tov-21-G and in the assay with Tov112D was “inactive” throughout.
Consider `CCCCc1ccc(C(=O)Nc2cc(-c3ccc(Cl)cc3)nn2-c2ccc(Cl)cc2)cc1`, for which the Potency result in the assay with C33A, in the assay with CAOV3, in the assay with CASKI, in the assay on Es-2, in the assay with HeLa and in the assay on Hek293T was “inactive” throughout. In addition, the Potency entry in the assay with JEG-3, in the assay on OV90, in the assay on Tov-21-G and in the assay on Tov112D was “inactive” in each case.
